Screening results deposited in PubChem by National Center for Advancing Translational Sciences (NCATS).
HPGD inh: HPGD (human) dehydrogenase inhibition | P15428 | purified HPGD, NADH fluorescence kinetic, PGE2 substrate | Potency, µM, for inactives: at the top dose activity change, negative = inhibition, most hits filed as inhibitors | actives 4.3% (n = 150,000) | AID 894; also: % is scaled to controls: 0 for no effect and ±100 for the full control effect
Target sequence (P15428 whole entry, looked up): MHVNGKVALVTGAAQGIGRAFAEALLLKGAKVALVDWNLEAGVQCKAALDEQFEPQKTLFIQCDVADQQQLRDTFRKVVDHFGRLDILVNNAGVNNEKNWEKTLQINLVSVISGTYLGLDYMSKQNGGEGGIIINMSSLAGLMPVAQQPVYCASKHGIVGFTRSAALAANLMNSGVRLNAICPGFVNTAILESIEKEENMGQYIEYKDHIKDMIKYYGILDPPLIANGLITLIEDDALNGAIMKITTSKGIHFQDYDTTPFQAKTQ
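NADH formation kinetics: reaction with 30 uM PGE2 and 1 mM NAD+ (final), 20 nM enzyme, Tris-HCl pH 8 with Tween 20, after 15 min compound preincubation at room temperature. Fluorescence change, last versus first of five reads.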
HTT cytoprotect: Huntington cell model cytoprotection by ATP luminescence | PC12 HTT-Q103 induced, cytoprotection, ATP luminescence, 40 h | Potency, µM (doses to about 56.4 µM), for the others: cytoprotection (ATP increase), hits mostly activators | actives 0.14% (n = 230,000) | AID 1471; active = well fitted curve in the direction sought with a large enough effect; inconclusive = small, poorly fitted or top-dose-only effect, or another doubt; inactive = no such curve, though single readings can be large; an effect the other way counts as inactive or inconclusive; also: % of control where 0% means no effect; nearly all actives have a fitted effect of over 45% in size
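Huntington model: PC12 line, ecdysone-inducible HTTQ103 exon1–GFP, tebufenozide 100 nM. Test articles in a dose series. Endpoint luminescence from cellular ATP.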
LMNA splice mod: LMNA splicing modulation; actives 0.01% (n = 200,000); Potency, µM (doses to about 46.1 µM), inactives show top-dose ratio change, negative = inhibition, actives largely listed as inhibitors; HeLa LMNA splicing GFP/RFP minigene ratio, 48 h; AID 1487; active = well fitted inhibition curve with a large enough effect in the signal ratio, with a control signal flat, not every such curve was filed as active; inconclusive = small, poorly fitted or top-dose-only effect, or effect the other way, or a change in a side signal; the % refers to the signal ratio; also: % is scaled to controls: 0 for no effect and ±100 for the full control effect
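S3 HeLa stable clones carrying a lamin A-EGFP splicing minigene plus DsRed2 were seeded at 600 cells/well in Opti-MEM with 2% FBS, pin-dosed and incubated 48 h at 37°C. Acumen cytometry (488 nm) gave the GFP/RFP total-intensity ratio.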
ALDH1A1 inh: ALDH1A1 (human) enzyme inhibition. P00352. Purified ALDH1A1, NADH fluorescence, propionaldehyde substrate. Potency, µM (highest dose often 75.3 µM), for inactives: top-dose activity, negative = inhibition, most hits filed as inhibitors. actives 7.3% (n = 220,000);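 also: plate controls were no enzyme wells and a reference inhibitor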
Target sequence (P00352 whole entry, looked up): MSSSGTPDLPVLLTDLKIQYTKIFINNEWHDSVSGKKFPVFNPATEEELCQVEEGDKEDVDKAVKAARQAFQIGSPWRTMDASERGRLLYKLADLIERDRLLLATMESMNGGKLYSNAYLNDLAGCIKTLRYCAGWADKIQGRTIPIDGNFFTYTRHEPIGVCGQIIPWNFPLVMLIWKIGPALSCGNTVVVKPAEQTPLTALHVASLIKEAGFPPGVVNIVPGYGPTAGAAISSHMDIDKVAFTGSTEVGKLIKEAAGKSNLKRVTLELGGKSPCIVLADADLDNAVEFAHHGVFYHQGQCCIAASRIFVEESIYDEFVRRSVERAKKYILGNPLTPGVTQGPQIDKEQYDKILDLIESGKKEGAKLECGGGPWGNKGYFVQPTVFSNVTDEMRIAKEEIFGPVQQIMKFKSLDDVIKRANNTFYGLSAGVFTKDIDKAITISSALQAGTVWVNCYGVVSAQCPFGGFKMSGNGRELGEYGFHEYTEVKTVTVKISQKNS
HTT aggregate: mutant huntingtin aggregation inhibition; AID 1688; PC12 HttQ103-GFP aggregates, Acumen cytometry, 40 h; actives 1.1% (n = 220,000); Potency, µM (top dose mostly 46.1 µM), inactives show at the top dose activity change, negative = inhibition, actives largely listed as inhibitors; active = well fitted curve in the direction sought with a large enough effect; inconclusive = small, poorly fitted or top-dose-only effect, or another doubt; inactive = no such curve, though single readings can be large; an effect the other way counts as inactive or inconclusive; also: % is scaled to controls: 0 for no effect and ±100 for the full control effect; nearly all actives have a fitted effect of over 60% in size
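Ecdysone-promoter PC12 model expressing HTT exon 1 Q103 fused to GFP, induced by tebufenozide at 100 nM final. Compounds titrated; aggregates sized 1–25 µm scored on a 488 nm laser cytometer.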
KDM4E inh: JMJD2E (human) inhibition; JMJD2E catalytic domain, FDH-coupled NADH fluorescence (FDH is formaldehyde dehydrogenase); Potency, µM (doses to about 57.1 µM), inactives show at the highest dose activity change, negative = inhibition, most hits filed as inhibitors; actives 1.6% (n = 230,000);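 also: 0% = wells with enzyme and -100% = buffer wells without enzyme; nearly all actives have a fitted effect of over 50% in size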
* = called active by the depositor; ? = inconclusive; . = no result shown; [ ] = another dose, or the depositor's remark. Hits are enriched below; roughly 9.2% of the tested compounds scored in any of these assays. Unless noted, calls follow the shape of the dose curve; as a rule, active = well fitted inhibition curve with a large enough effect (not every such curve was filed as active); inconclusive = small, poorly fitted or top-dose-only effect, or another doubt; inactive = no such curve, though single readings can be large or run the other way. Potency is read from the fitted curve at half-maximal effect.

SMILES | HPGD inh | HTT cytoprotect | LMNA splice mod | ALDH1A1 inh | HTT aggregate | KDM4E inh
Cc1ccc2c(C(=O)CNc3nncs3)c(C)[nH]c2c1 | . | 7%[10 µM] | . | 0% | -10%[9.22 µM] | 3%
COc1ccc(-c2nnc3n2N=C(C)CS3)cc1 | -23% | -7% | -4% | -2% | 0% | -1%
COc1ccc2cc(C#N)c(SCC(=O)N3CCCC3)nc2c1 | -24% | 3%[10 µM] | 9% | ? | -16% | ?
Cc1ccc(N(C(=O)Nc2ccccc2)C2=NCC(C)S2)cc1 (centres undefined) | 11µM* | -9%[10 µM] | 1% | -6% | 5% | 8%
CCOC(=O)C1CCN(c2c(NCCCN3CCN(Cc4ccccc4)CC3)c(=O)c2=O)CC1 | 14µM* | 6%[10 µM] | 0% | -4% | 16% | -1%
COc1ccccc1N1CCN(C/C(O)=C(\C#N)c2nc(-c3ccccc3)cs2)CC1 | -21% | -19%[0.074 µM] | 10% | 11µM* | -10% | ?
Cc1ccc(NC(=O)c2ccc(NCCCN3CCOCC3)c([N+](=O)[O-])c2)cc1Cl | -15% | 26%[10 µM] | ? | ? | 25µM* | 4%
Cc1cc(/C=N/n2cnnc2)c(C)n1-c1ccc(OCc2ccc(Cl)cc2)cc1 | -22% | -63% | ? | ? | 2.5µM* | ?
COc1ccc(OC)c(-n2c(C)cc(C=O)c2C)c1 | . | -6% | -3%[46 µM] | 5.6µM* | 12%[9.22 µM] | -11%
O=C(CSc1nnnn1-c1cccc2c1CCCC2)NC1CCCC1 | ? | -8% | 10% | ? | ? | 3%
COc1ccc(Nc2ncnc3c2cnn3Cc2ccccc2)cc1 | 22µM* | -8%[10 µM] | ? | 8.9µM* | -26% | -2%
Nc1nnc(SCC(=O)Nc2cc(C(F)(F)F)ccc2N2CCOCC2)s1 | -17% | 20% | -4% | -2% | -14% | 8%
CCOC(=O)Cc1ccc(NCc2ccc(Cl)cc2)cc1 | . | -24% | . | 0% | 5% | -19%
Cc1c(NC(=O)COC(=O)COc2ccc(Nc3ccccc3)cc2)c(=O)n(-c2ccccc2)n1C | . | -14% | . | 22µM* | 21% | -1%
O=C(NC(=S)NCCc1ccccc1)c1ccccc1 | -22% | -50% | 4% | 16µM* | -9% | -6%
COc1ccc(CCN2C(=O)CC(C(N)=O)SC2=Nc2ccccc2)cc1OC (centres undefined) | -9% | 2%[10 µM] | 11% | 14µM* | 15% | -3%
[O-][n+]1cccc2c(Br)cc(Br)c(O)c21 | . | -47% | ? | -6% | ? | -26%
CC(C)c1nn2c(=O)cc(COC(=O)CNC(=O)c3ccccc3Cl)nc2s1 | . | . | -17%[46 µM] | . | . | .
O=C(Nc1cccc(-c2cn3c(n2)SCC3)c1)c1ccc(Br)o1 | . | -42% | ? | 16µM* | 12% | ?
CCc1cc2c(N3CCCCC3)ncnc2s1 | -27% | -9%[10 µM] | ? | 20µM* | -49% | ?
O=[N+]([O-])c1ccc(N2CCCC2)nc1N1CCCC1 | . | 1%[10 µM] | . | 1.4µM* | 15%[9.22 µM] | -7%
COc1ccc2[nH]cc(CCNc3cc(-c4ccccc4C(F)(F)F)ncn3)c2c1 | -8% | 4% | 5% | -8% | . | -24%
Cc1ccc([N+](=O)[O-])c(N)c1 | -4% | -6% | . | -6% | . | .
Cc1cc(=O)[nH]c(SCC(=O)OCc2ccccc2)c1C#N | . | 5%[10 µM] | ? | -6% | 4%[9.22 µM] | -7%
O=C1COc2ccc(C(=O)CSc3nnnn3-c3ccccc3)cc2N1 | -19% | -7%[10 µM] | 8% | 5µM* | 4% | 5%
SMILES | HPGD inh | HTT cytoprotect | LMNA splice mod | ALDH1A1 inh | HTT aggregate | KDM4E inh
CC(C)C[C@@H](CC(=O)N[C@@H](CCC(=O)O)CC(=O)O)NC(=O)[C@@H]1CNCC[C@H]1NC(=O)C[C@@H](NC(=O)C[C@H](Cc1c[nH]c2ccccc12)NC(=O)[C@@H]1CCCC[C@H]1N)C(C)C | -3% | -13%[1.9 µM] | . | -8% | . | -13%
COc1ccc2cc3c(N)nn(C(=O)c4cccc([N+](=O)[O-])c4)c3nc2c1 | -20% | 3%[10 µM] | 0% | -9% | 3.5µM* | -1%
Cc1onc(-c2ccccc2Cl)c1C(=O)Nc1ccc(F)c(F)c1 | -3% | 0% | ? | 4% | -20% | 0%
CCOC(=O)N1CCC(N(C(=O)Nc2ccc(Cl)c(Cl)c2)C(C)CC)CC1 (centres undefined) | 20µM* | 18%[10 µM] | ? | ? | ? | 7%
Cc1ccsc1C1NC(=O)c2c(sc3c2CCCC3)N1 (centres undefined) | ? | 21%[10 µM] | -1% | ? | 28µM* | ?
Clc1ccc(Cn2ncc3c(NCc4ccco4)ncnc32)c(Cl)c1 | 28µM* | 10%[0.074 µM] | -28% | ? | ? | -29%
Cc1ccc(NC(=O)c2nn(C34CC5CC(CC(C5)C3)C4)cc2[N+](=O)[O-])cc1 | -21% | -6% | ? | 0.028µM* | ? | 3%
N#Cc1c(/N=C/N2CCOCC2)sc2c1CCCCC2 | -19% | -11% | 2% | 14µM* | -15% | 4%
O=c1c2cn[nH]c2nc(SCc2ccccc2F)n1-c1ccc(Br)cc1 | 0% | . | ? | ? | 13µM* | 1%
O=C1C(Cl)=C(N2CCCCC2)C(=O)N1c1ccccc1Cl | -13% | -19%[10 µM] | -4% | ? | 7% | 0%
CCOC(=O)Cn1c(=O)c2c(nc(N3CCCCC3)n2Cc2ccccc2)n(C)c1=O | -10% | -37% | ? | 14µM* | 0% | -1%
CCOC(=O)C1(C)C=C(Nc2cccc(OC)c2)C(=O)N1c1ccccc1 (centres undefined) | . | -40%[10 µM] | . | . | 19%[9.22 µM] | ?
COc1cc2ncc3c(-c4ccc(C)cc4)nn(-c4ccc(F)cc4F)c3c2cc1OC | . | . | 3%[46 µM] | . | . | .
COc1ccccc1NC(=O)c1c(N=Cc2cccc([N+](=O)[O-])c2)cnn1C | . | -11%[10 µM] | . | . | 16%[9.22 µM] | -1%
CC1CCN(Cc2c(C#N)c3ccccc3n2C)CC1 | -2% | -7% | 2% | 32µM* | -9% | ?
NS(=O)(=O)c1nc(S(=O)(=O)O)c2[nH]cnc2n1 | -13% | 1%[10 µM] | . | 2%[13.5 µM] | . | .
CCCCNC(=S)NCCN1CCCCC1 | -9% | -7%[1.9 µM] | -6% | ? | 1% | -6%
CSC(=[SH+])N=N/C(=C1/C=CC=CN1)c1ccccn1.[Cu][Br] | ? | . | . | 0.63µM* | . | .
